# Screen size: about 53,000 sequences; about 3,700 (7%) were called active. This excerpt belongs to a sample that is enriched for actives. Values without a mark were called inactive.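 How the source made its calls: active means gene knockdowns whose robust z-score for IL-1 alpha signal is at least 2 or at most -2, so actives lie on both sides; inactive means the rest.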
# Experiment: Components of the Cytosolic LPS Sensing Pathway: Gene Identification via Genome-wide siRNA Screen;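 further: robust z of the log signal after scaling to non-targeting control siRNA wells of the plate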
# Details: RAW264.7 macrophages, IL-1a HTRF, actives lie on both sides, screened at 100 nM (by protocol), cells primed 5 h with Pam3CSK4 first
# Procedure, shortened: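 Cells (RAW264.7, 1×10^4 per well) were transfected with siRNA at 100 nM and cultured 48h at 37 degrees C. Pam3CSK4 was added for 5 hours; LipidA transfection followed for 24 hour. IL-1a was then measured by HTRF.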
row,Sequence,z-score
1,GAGCUCCUCUGCUUUCUCUTT against Ms4a6d,-2.74 (active)
2,GCAGAAUCGCUUCAGUUCUTT against Tmed6,0.49
3,GGAUUUUAGUGAAUUCCAUTT against Asah1,0.0675
4,CGGUGAUCAAAGAUAAGAATT against Zkscan5,-0.936
5,GGGUUUUAUGACCUUCAAGTT against Zkscan14,0.655
6,GGUUGAUGCCAUGAAGUCCTT against Acyp2,-1.22
7,GCGCAAACUUUAAUAACACTT against Zkscan1,0.604
8,GGUCUGAAGAAGAUUCUGGTT against Unc45a,0.33
9,GGACUGGAAGAAUUUUUUGTT against Mrpl47,0.293
10,CGUAUUGUUUCCUAGCACATT against Arhgef38,2.08 (active)
11,CCCUAAAACCAAAUGUACATT against Tet2,1.7
12,CCCAAAACUCUAGCUACUATT against Olfr824,-3.03 (active)
13,GGAGGCUAUUACUGUUUAUTT against Fam107b,0.601
14,CCAUAGGUAUCAUUGCAAGTT against Tas2r139,-2.16 (active)
15,CCUGAAACAUUCAGUGUCUTT against Apool,0.293
16,GGAUCUCUUUGUUAAUGGUTT against Mall,0.715
17,CGAAGGAGUCAAAACUGGGTT against Klk1b8,-1.79
18,GGAAAAACAGCUUAACACUTT against Pate4,0.66
19,AUGCAAGAGGAACGUAUCATT against Olfr1181,-0.572
20,GGUGCGUCCUGAAAUCAUCTT against Txndc12,-2.52 (active)
21,GGCUUAGCUUUUGUGAUUCTT against Olfr143,-1.24
22,CCAAAUUCAUUCUAGCUCGTT against Klf6,-0.597
23,GGACUUGAUGACAGUGAAUTT against Strada,-2.27 (active)

row,Sequence,z-score
1,GGGUUUUCUCAUUGUCUUUTT against Rce1,-1.91
2,GGACCUUUUGUGAACUUACTT against E2f3,4.53 (active)
3,GCGUUUCACGUACCUUCCUTT against Nfatc1,1.22
4,GGACCUAUAGUUCAACAAGTT against Pcf11,1.08
5,GGGAAGGACUGUAAGAAAATT against Dipk1a,-0.252
6,GGACAAUGGGAGCUAUCGATT against Gpld1,-1.73
7,GCCACGUCUGAACACUUCATT against Vamp8,0.873
8,GGAGAAGAAGAAAAAGUCATT against BC005537,-0.495
9,GGCCAACCUACUUUUCUGGTT against Mgll,-1.18
10,GAUUGUGCCUUAUCUCUAATT against Vmn1r203,1.28
11,GGAGCAUAUACAACUCAGCTT against Dis3l,0.1
12,GGUGAGACAGAUAAAGUUCTT against Olfr1124,1.15
13,GGACUCCUAAUGAAUAAUCTT against Wee2,2.06 (active)
14,GGCUUGGAUUUUGAAAUACTT against Srcin1,-0.792
15,GGAUUAAGUGGUCAAAUGATT against Ugt2b36,-0.62
16,GGCCAUUAACAGCAGUCUGTT against Kifc5b,-1.71
17,CGGUGAAGACUAUCAUGGUTT against Tln1,-0.791
18,GGUUCAACUCUCUUUUUGATT against Atp8b5,0.347
19,GUUCCACUACUUCUGCUCCTT against Olfr583,0.41
20,GGCCAGUGAGCAGCAUUAUTT against Krt222,0.787
21,GGAGCUAAAGCUGCUGAUUTT against S100g,-0.404
22,GGUACAGCUGGUUCUCUUUTT against Olfr1018,1.2
23,GGCCCAUCCUGAAACCAAATT against Wfdc15b,-2.04 (active)

row,Sequence,z-score
1,GGCGCACACUUUCACCUAATT against Tmem170,0.194
2,GCAAUGUUAUUUUCACCAGTT against Slc3a1,0.61
3,CCCGAAUCUCAGCGUAGAATT against Gm5617,-0.853
4,GGCAGAAGAAGAGUUCAACTT against Atp6v1e1,-1.1
5,GAUUGGCUUCAAUCUAGUCTT against Olfr713,0.701
6,GCAUGCAAAUCUCCUCUAATT against Sema3b,-0.116
7,GCUGAAGGCGACAAUGGAUTT against Ak2,-0.0901
8,GGAUUUUGACAGUCUGUGUTT against Endou,-0.438
9,GGAUGGGAAGACUACCCGATT against Camta2,-2.62 (active)
10,CGAGCUCAGGCCUAUUAAATT against Cdh12,3.39 (active)
11,CGAUGUUACUAUAGGAUCUTT against A730036I17Rik,0.33
12,GCUAAUGAAGCAGAGCUGUTT against Olfr1359,0.388
13,CCGCUUUCGGCAAGUAUGGTT against Rbmxl2,1.64
14,GGAUAUCAGGGUUGUUAAGTT against Txnl4b,0.952
15,GCAUUAAGCAAUGGCAUCATT against Cbfa2t2,0.21
16,GCCAAAUAAUCUGAAAGCCTT against Rpl28,0.309
17,GGAAGAUCUCUUGUCUGCUTT against Mtcp1,-0.269
18,GGAUGAGAUCAACUUCCUCTT against Krt7,-0.6
19,GCAAUGAGUGCUAGUUUUUTT against Cdc42,2.6 (active)
20,GGAAUGGAAUACAAAGUCATT against Isg20l2,-0.305
21,GGGCCUCCUGUAAACAUCCTT against D630039A03Rik,0.884
22,GGACAACGAUAGCUAACCUTT against Tmem63a,0.453
23,GGACUAUCAUCUGAUGCCATT against Klhl18,2.45 (active)

# Reference: PubChem BioAssay AID1508600 (Functional Genomics Laboratory (NCATS/FGL), 2020)
